The results in this text go back to PubChem BioAssay.

Activity calls are given as the source filed them.

In one assay the target is Albumin (Bos taurus) (UniProt P02769). Nature of the assay: bovine serum albumin binders on microarray, profiling panel, artefact control for SMM control protein annotation, biochemical, small-molecule microarray, Alexa647 label, 635/667 nm fluorescence (AID 1118).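 Also: score merges 667 nm emission intensity and signal-to-noise per printed compound spot.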 As to conditions: BSA-A647 binding, fluorescence 635 nm, higher = more signal.
The nature of assay [1]: small-molecule microarray binders of probe aXIP, primary screen, biochemical, NeuroSMM set, 635/667 nm fluorescence (AID 1119).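 Also: probe is the protein aXip251-270 applied at 1 µg/mL to compound-printed slides; binding of probe to printed compounds measured as 667 nm fluorescence plus signal to noise.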 The following applies: higher = more signal, called active from +8 up or from −8 down.
Assay [2] is described as follows: small-molecule binders of probe aNOTCH3, primary screen, biochemical, small-molecule microarray, 635/667 nm fluorescence (AID 1120).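 Also: probe is a biotin-tagged antibody raised against NOTCH3 rather than NOTCH3 protein; score merges spot fluorescence near 667 nm with spot signal to noise.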 The following applies: higher = more signal.
A short description of assay [3]: small-molecule binders of probe aNOTCH2, primary screen, biochemical, small-molecule microarray, 635/667 nm fluorescence (AID 1121).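 Also: score merges feature fluorescence read at 667 nm with its signal to noise.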 As to conditions: higher = more signal.
Assay [4] addresses Carbonic anhydrase 2 (Homo sapiens) (UniProt P00918). Nature of the assay: CAII small-molecule binders, profiling panel, biochemical, small-molecule microarray, Alexa647-labelled CAII (AID 1122). The following applies: CAII-A647 binding fluorescence, higher = more signal.
Assay [5] in a line: COS7 lysate on small-molecule microarray, probe aHis, 635 nm (AID 1123).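 Also: z-score combines 667nm fluorescence intensity with signal-to-noise per printed compound spot.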 As to conditions: COS7 cell lysate, fluorescence, higher = more signal.
Assay [6] is described as follows: compound binding in COS7 lysate, probe aLAP1, primary screen, cell lysate, small-molecule microarray (AID 1124).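 Also: lysate comes from COS7 cells expressing LAP1 and is applied at 0.3 µg/mL; score merges spot fluorescence near 667 nm with signal-to-noise over triplicate slides.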 As to conditions: probe aLAP1, fluorescence, higher = more signal.
A further assay concerns Sam68 (KHDRBS1). Nature of the assay: Sam68 small-molecule binders, primary screen, biochemical, small-molecule microarray, 635 nm fluorescence (AID 1125).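 Also: score merges 667 nm channel intensity with signal to noise over triplicate slides.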 The following applies: small-molecule microarray binding, higher = more signal.
Assay [7] concerns Chordin-like protein 2 (CHRDL2). Nature of the assay: CHRDL2 small-molecule binders, primary screen, biochemical, small-molecule microarray, 635 nm fluorescence (AID 1126).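 Also: printed compound slides probed with Chrdl2 protein at 4 µg/mL for 1 h at 4 C; score merges 667 nm emission intensity with signal to noise over three replicate slides.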 As to conditions: small-molecule microarray binding, fluorescence 635 nm; higher = more signal.
In assay [8] the target is Concanavalin-A (Canavalia ensiformis) (UniProt P02866). Nature of the assay: ConA small-molecule binders, primary screen, artefact control for SMM control protein annotation, biochemical, small-molecule microarray, Alexa647 label, 635 nm (AID 1127).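 Also: z combines 667 nm emission intensity with signal-to-noise across three replicate slides.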 As to conditions: ConA-A647 binding fluorescence, higher = more signal.
Concanavalin-A (Canavalia ensiformis), sequence (P02866 whole entry, looked up): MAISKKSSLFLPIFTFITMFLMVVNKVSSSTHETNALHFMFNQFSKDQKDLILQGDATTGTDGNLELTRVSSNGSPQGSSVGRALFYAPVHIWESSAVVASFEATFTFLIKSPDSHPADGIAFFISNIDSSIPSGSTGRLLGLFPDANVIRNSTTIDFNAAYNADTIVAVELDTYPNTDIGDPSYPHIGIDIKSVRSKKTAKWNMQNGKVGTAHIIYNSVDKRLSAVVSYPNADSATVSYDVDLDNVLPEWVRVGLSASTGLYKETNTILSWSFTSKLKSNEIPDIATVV

Albumin (Bos taurus), sequence (P02769 whole entry, looked up): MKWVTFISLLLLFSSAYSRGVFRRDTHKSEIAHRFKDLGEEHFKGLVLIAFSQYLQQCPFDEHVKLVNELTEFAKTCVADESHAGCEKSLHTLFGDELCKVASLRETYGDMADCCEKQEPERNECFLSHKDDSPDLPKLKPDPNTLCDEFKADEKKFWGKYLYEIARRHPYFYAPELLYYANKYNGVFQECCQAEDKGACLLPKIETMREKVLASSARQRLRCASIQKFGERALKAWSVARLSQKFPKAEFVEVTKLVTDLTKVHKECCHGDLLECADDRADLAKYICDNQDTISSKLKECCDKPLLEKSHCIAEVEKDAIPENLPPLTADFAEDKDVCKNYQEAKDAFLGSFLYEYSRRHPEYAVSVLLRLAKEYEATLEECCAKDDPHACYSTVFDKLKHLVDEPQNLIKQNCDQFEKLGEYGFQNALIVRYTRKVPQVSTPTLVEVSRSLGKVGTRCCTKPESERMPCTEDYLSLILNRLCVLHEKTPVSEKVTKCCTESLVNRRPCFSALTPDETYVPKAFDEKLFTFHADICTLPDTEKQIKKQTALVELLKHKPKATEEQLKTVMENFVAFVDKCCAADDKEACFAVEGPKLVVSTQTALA

As to `Cc1ccc(C(C)CC(O)C2C=CC3C(=O)NC(=O)C3N2Nc2ccccn2)o1` (stereo not given), the composite z-score with Albumin (Bos taurus) is -0.5; in [2] it was 0.237; in assay [3] it was -0.106; in assay [4] it was 0.887; in assay [5], 0.305; in [6], 0.149. Besides, the composite z-score with Sam68 (KHDRBS1) was 0.259; in assay [7], 0.676; in assay [8], -0.336. Also, the composite Z-score in assay [1] was 0.598 (inactive).
Consider `COCC1C2CC[C@H]3C(OCc4ccc(F)cc4C(F)(F)F)OC[C@]4(C)[C@H]3C2=C(CN4C(=O)OC(C)(C)C)[C@H](C)C1COC` (stereo not given in full), for which the composite z-score with Albumin (Bos taurus) amounted to 1.05; in [2], 0.202; in [3], 0.214; in assay [4], 0.698; in assay [5], 3.39; in [6], 0.63. Further, the composite z-score in the assay on Sam68 (KHDRBS1) was 1.2; in [7] it was -1.12; in [8] it was 1.13. In addition, the composite Z-score in assay [1] was 0.973 (inactive).
Regarding `O=C1O[C@H](c2ccccc2)[C@H](c2ccccc2)N2[C@H]1[C@@H](C(=O)NC[C@H](O)c1ccccc1)[C@]1(C(=O)Nc3ccc(C#CC4=CCCCC4)cc31)[C@H]2c1ccc(O)cc1`, the composite z-score in the assay with Albumin (Bos taurus) was 0.296; in assay [2] it was 0.0112; in assay [3], -0.124; in assay [4] it was 0.397; in assay [5], 1.98; in assay [6], 0.826. The composite z-score with Sam68 (KHDRBS1) came to 1.29; in [7] it was 0.594; in assay [8], 1.09. In addition, in assay [1], the composite Z-score was -1.22 (inactive).
For `C=CCOC(=O)[C@@H]1[C@H]2C(=O)O[C@H](c3ccccc3)[C@H](c3ccccc3)N2[C@H](c2ccc(OCCOC(=O)[C@H]3C[C@H]4C(=O)N[C@@H](CCCC[N+](C)(C)C)C(=O)N4[C@H]3c3cccc(OCCO)c3)cc2)[C@@]12C(=O)Nc1ccc(I)cc12`, the composite z-score in the assay with Albumin (Bos taurus) is -0.707; in assay [2], -0.0647; in assay [3] it was -0.142; in assay [4] it was 0.465; in assay [5], 0.93; in [6], 0.341. The figures for the composite z-score (with Sam68 (KHDRBS1); in assay [7]; in assay [8]) were 1.19, 1.19 and 1.1, respectively. In assay [1], the composite Z-score was 0.629 (inactive).
For the compound `COc1ccccc1CN1C(=O)c2ccccc2[C@](Cc2ccccc2I)(C(=O)NC2CC2)[C@@H]1c1ccc(CO)cc1`, the composite z-score was 0.0506 in the assay with Albumin (Bos taurus); -0.0208 in [2]; -0.0878 in [3]; 0.548 in [4]; 2.11 in assay [5]; 0.524 in assay [6]. In addition, the composite z-score in the assay on Sam68 (KHDRBS1) was 1.32; in assay [7], 0.245; in assay [8] it was 1.14. Further, the composite Z-score in assay [1] was 0.0161 (inactive).
`O=C1NC(=O)C2C1C=CC(C(O)c1cccs1)N2Nc1ccccn1` (stereo not given): the composite z-score was 0.426 in the assay with Albumin (Bos taurus); 0.118 in [2]; -0.0826 in assay [3]; 0.803 in assay [4]; 1.21 in assay [5]; 0.0919 in [6]. Besides, the composite z-score was determined as 0.248 with Sam68 (KHDRBS1), 0.129 in [7] and 0.766 in assay [8]. Moreover, the composite Z-score in assay [1] is 0.32 (inactive).
On to `CN(C)CCCCCCNC(=O)[C@@H]1C[C@@H]2C(=O)NCC(=O)N2[C@@H]1c1cccc(OCCO)c1`, for which the composite z-score with Albumin (Bos taurus) is -0.615; in [2], 0.113; in [3], -0.0519; in assay [4], 0.63; in assay [5] it was 2.54; in assay [6], 0.212. The results for the composite z-score (in the assay on Sam68 (KHDRBS1); in assay [7]; in assay [8]) were 1.3, 1.35 and 1.22, respectively. In addition, the composite Z-score in assay [1] is 1.04 (inactive).
With `O=C1C2C=CC(C(O)c3cccc4ccccc34)N(n3cnnc3)C2C(=O)N1Cc1ccccc1` (stereo not given), the composite z-score with Albumin (Bos taurus) was -0.0146; in assay [2], 1.28; in [3] it was 0.747; in assay [4], 0.754; in assay [5], 0.434; in [6] it was 0.544. For the same compound, the composite z-score with Sam68 (KHDRBS1) was -0.131; in assay [7], 0.166; in assay [8], 0.0912. Besides, the composite Z-score in assay [1] was -0.415 (inactive).
Turning to `O[C@@H](Cc1ccccc1)[C@@H](/C=C/c1ccccc1)NCc1ccccc1Br`, the composite z-score was -0.786 in the assay with Albumin (Bos taurus); -0.358 in assay [2]; -0.192 in assay [3]; -0.53 in assay [4]; 0.0935 in [5]; -0.329 in [6]. In addition, the composite z-score is -0.815 with Sam68 (KHDRBS1), -0.77 in assay [7] and -1.05 in assay [8]. In assay [1], the composite Z-score was -0.577 (inactive).
Consider `Cc1ccc(F)cc1S(=O)(=O)N[C@@H]1CCN(Cc2ccc(C(F)(F)F)cc2)C1`, for which the composite z-score with Albumin (Bos taurus) is -0.973; in [2], -0.159; in assay [3], -0.173; in assay [4], -0.171; in assay [5] it was 0.0774; in [6] it was 0.242. Besides, the composite z-score in the assay on Sam68 (KHDRBS1) is 0.144; in [7], 0.509; in [8] it was -0.628. For the same compound, the composite Z-score in assay [1] was 0.512 (inactive).
In the case of `CN1C(=O)C2C(C1=O)C1C=C(c3ccc(CO)cc3)C2C(C2CC2)N1Cc1cc2c(cc1Br)OCO2` (stereo not given), the composite z-score turned out to be 1.03 in the assay with Albumin (Bos taurus); 0.211 in [2]; 0.109 in assay [3]; 0.786 in assay [4]; 3.13 in assay [5]; 0.863 in assay [6]. Moreover, the composite z-score turned out to be 1.3 in the assay with Sam68 (KHDRBS1), 0.258 in assay [7] and 1.16 in [8]. In assay [1], the composite Z-score is 1.55 (inactive).
Take `COc1ccc(C(=O)Nc2cccc(CN3C(=O)[C@@]4(O[C@@H](CCn5cc([C@H](O)c6ccccc6)nn5)[C@H]([Si](C)(C)c5ccc(OC)cc5)[C@H]4C)c4ccccc43)c2)cc1`: the composite z-score was -0.455 in the assay with Albumin (Bos taurus); 0.123 in assay [2]; -0.053 in [3]; 0.113 in assay [4]; 1.16 in [5]; 0.0494 in [6]. Also, the composite z-score in the assay on Sam68 (KHDRBS1) is 0.459; in [7], 0.078; in assay [8], 0.791. Further, the composite Z-score in assay [1] was 0.257 (inactive).
For `C=CCC(OC(C)=O)[C@@H]1[C@@H](N(Cc2ccc(-c3cccc(C(F)(F)F)c3)o2)C(=O)c2ccc(C)cc2)c2cc(OCCCO)ccc2N1C(=O)c1ccc2ccccc2n1` (stereo not given in full), the composite z-score in the assay with Albumin (Bos taurus) was -0.706; in [2] it was 0.116; in assay [3] it was -0.0255; in [4], 0.053; in [5], 0.163; in assay [6] it was 0.497. Moreover, the composite z-score in the assay on Sam68 (KHDRBS1) was 0.0508; in assay [7], 0.232; in assay [8], -0.335. For the same compound, the composite Z-score in [1] was 0.936 (inactive).
Turning to `COc1ccc([Si](C)(C)[C@@H]2[C@@H](CCO)O[C@]3(C(=O)N(Cc4cccc(N(C=O)c5ccccc5)c4)c4ccccc43)[C@H]2C)cc1`, the composite z-score is 0.492 in the assay with Albumin (Bos taurus); -0.0328 in assay [2]; -0.0876 in assay [3]; 0.457 in assay [4]; 0.46 in assay [5]; -0.206 in [6]. The composite z-score was 1.32 in the assay on Sam68 (KHDRBS1), -0.179 in [7] and 1.1 in [8]. Also, the composite Z-score in assay [1] was 0.492 (inactive).
Regarding `CO[C@H]1O[C@H](CO)[C@@H](OC(=O)Nc2ccc3c(c2)OCO3)[C@H](OC(=O)Nc2ccc3c(c2)OCO3)[C@H]1OC(=O)Nc1ccc2c(c1)OCO2`, the composite z-score with Albumin (Bos taurus) was 0.733; in assay [2] it was 0.307; in [3], -0.0483; in assay [4], 0.7; in assay [5], 2.73; in [6] it was 0.804. The composite z-score in the assay with Sam68 (KHDRBS1) turned out to be 1.29; in assay [7], 0.138; in assay [8], 1.07. In addition, the composite Z-score in assay [1] was 0.204 (inactive).
In the case of `CC(C)(C)OC(=O)CC[C@@]1(C(N)=O)N=C(c2ccc(OCCCO)cc2)O[C@@H]1c1ccccc1N=[N+]=[N-]`, the composite z-score in the assay with Albumin (Bos taurus) is 0.501; in [2], 0.191; in [3], -0.0241; in [4], 0.616; in assay [5] it was 2.08; in assay [6], -0.293. Moreover, the composite z-score was 1.07 in the assay with Sam68 (KHDRBS1), -0.409 in assay [7] and 1.13 in [8]. Further, the composite Z-score in assay [1] was 0.005 (inactive).
